rCAG binder = binds r(CAG) RNA repeats | r(CAG) RNA repeat, TO-PRO-1 dye displacement fluorescence | inhibition, % at 3 µM | 370,000 compounds, 1.3% hits;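 active = inhibition above the plate cutoff, the mean of all test compounds on that plate plus 3 SD, cut at about 35% in these data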;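 also: higher means more dye released from RNA so lower well fluorescence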
NadD block = NadD (S. aureus) enzyme inhibition; purified NadD enzyme, colorimetric absorbance read-out; 360,000 compounds, 0.78% hits; AID 602399; inhibition, % at 20 µM; in the data active = inhibition above about 26%
FAS-TE inh = inhibitors of human fatty acid synthase thioesterase domain; recombinant FAS-TE, OMFH fluorogenic substrate, fluorescence endpoint; inhibition, % at 15 µM; 360,000 compounds, 0.67% hits;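 active = compounds whose normalised, plate-corrected inhibition of enzyme fluorescence in the single-dose primary screen is 50% or more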
Target sequence (P49327 whole entry, looked up, the tested form may be a part): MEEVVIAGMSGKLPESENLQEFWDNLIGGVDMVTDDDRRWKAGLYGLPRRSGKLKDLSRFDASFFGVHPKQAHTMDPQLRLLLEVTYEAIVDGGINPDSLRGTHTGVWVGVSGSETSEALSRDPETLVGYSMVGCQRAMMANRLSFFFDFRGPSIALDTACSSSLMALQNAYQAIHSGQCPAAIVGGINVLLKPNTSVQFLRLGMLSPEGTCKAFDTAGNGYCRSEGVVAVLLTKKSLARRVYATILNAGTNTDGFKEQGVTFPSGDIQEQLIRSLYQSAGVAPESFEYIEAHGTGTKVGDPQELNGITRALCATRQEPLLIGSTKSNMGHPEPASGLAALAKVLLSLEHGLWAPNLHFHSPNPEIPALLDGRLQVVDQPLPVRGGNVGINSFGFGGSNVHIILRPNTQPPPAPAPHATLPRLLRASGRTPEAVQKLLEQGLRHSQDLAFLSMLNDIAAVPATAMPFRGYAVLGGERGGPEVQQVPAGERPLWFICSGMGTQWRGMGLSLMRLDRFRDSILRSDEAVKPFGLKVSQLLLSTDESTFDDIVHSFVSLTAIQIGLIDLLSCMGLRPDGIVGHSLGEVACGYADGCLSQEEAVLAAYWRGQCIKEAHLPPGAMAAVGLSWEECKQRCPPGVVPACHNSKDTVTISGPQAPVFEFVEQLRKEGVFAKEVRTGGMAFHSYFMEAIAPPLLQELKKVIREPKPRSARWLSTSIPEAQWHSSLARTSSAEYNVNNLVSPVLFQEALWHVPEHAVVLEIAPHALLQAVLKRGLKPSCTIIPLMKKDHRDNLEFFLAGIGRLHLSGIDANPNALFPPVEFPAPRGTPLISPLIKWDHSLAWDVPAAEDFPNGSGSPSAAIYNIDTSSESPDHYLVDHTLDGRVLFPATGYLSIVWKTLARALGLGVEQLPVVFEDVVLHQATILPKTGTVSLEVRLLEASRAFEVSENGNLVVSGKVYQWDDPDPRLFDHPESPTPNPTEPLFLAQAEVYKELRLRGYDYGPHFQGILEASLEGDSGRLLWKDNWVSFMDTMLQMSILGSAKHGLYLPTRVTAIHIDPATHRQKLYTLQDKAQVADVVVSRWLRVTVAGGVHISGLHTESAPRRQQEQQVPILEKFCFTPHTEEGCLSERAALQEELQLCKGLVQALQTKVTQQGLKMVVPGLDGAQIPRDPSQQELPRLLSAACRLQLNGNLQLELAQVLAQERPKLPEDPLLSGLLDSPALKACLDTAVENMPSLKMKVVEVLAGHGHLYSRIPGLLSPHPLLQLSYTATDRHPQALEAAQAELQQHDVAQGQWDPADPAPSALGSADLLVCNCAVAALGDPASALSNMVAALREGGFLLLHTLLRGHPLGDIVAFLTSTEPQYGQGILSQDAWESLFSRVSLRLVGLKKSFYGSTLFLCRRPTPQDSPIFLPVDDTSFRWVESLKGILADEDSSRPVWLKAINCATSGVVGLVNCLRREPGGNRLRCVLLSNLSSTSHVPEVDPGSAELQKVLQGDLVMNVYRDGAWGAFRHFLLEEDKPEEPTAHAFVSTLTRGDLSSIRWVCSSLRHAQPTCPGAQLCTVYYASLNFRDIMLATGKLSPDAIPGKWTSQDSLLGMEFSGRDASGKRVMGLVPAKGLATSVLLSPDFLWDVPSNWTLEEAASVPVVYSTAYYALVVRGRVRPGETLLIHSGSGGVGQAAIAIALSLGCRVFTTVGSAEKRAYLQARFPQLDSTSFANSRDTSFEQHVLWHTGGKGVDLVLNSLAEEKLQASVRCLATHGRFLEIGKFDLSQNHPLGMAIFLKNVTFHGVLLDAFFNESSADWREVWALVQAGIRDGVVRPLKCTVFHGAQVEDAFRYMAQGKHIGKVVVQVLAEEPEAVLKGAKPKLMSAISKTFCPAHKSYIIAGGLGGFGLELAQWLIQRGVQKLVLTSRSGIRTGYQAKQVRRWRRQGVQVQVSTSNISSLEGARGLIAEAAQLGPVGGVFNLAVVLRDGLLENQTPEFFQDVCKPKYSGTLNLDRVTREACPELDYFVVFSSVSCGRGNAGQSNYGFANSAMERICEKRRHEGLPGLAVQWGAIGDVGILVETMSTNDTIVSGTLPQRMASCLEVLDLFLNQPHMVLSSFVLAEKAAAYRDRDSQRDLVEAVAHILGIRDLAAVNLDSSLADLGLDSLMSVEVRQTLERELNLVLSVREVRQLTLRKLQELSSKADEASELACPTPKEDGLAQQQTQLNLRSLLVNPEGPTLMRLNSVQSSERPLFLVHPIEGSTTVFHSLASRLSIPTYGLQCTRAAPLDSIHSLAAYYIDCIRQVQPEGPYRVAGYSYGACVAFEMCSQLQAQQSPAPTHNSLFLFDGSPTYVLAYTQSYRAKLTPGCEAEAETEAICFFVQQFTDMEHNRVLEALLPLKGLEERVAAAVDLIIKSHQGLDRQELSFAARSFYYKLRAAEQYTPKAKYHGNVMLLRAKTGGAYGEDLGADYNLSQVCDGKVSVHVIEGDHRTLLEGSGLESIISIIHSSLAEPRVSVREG
NR3A LBD binder = NR3A (human) ligand-binding domain modulation. NR3A LBD differential scanning fluorimetry, Tm shift; 0% = protein alone, 100% = glycine-bound protein. Tm shift relative to glycine control, % at 25 µM. 340,000 compounds, 2.5% hits;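 active = melting temperature shift of at least 10% of the positive control shift, at one fixed dose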
Hits are given with their value; i = inactive; nt = no result given. Sampled rows, rich in hits. Any-hit rate of the full collection: about 4.3%.

SMILES	rCAG binder	NadD block	FAS-TE inh	NR3A LBD binder
COC(=O)[C@]12C[C@H](CC(=O)NCc3cccc4ccccc34)C(=O)N(CCc3ccc(OC)c(OC)c3)C1=C[C@H](C(C)C)O[C@@H]2C1CC1	i	nt	nt	nt
O=C(/C=C\c1ccccc1)Nc1ccc(NC(=O)c2ccco2)cc1	i	i	i	25
Cc1occc1C(=O)Nc1nnc(C(F)(F)F)s1	i	i	i	i
Cn1c(=NC(=O)c2ccccc2[N+](=O)[O-])sc2cc(S(C)(=O)=O)ccc21	i	i	i	i
CCOC(=O)c1ccc(NC(=S)NCCc2ccccc2F)cc1	i	i	i	11
CC(C)(C)OC(=O)N[C@@H](Cc1ccccc1)c1nnc(S(=O)(=O)Cc2cccc(F)c2)o1	nt	nt	nt	i
NC(=O)c1ccc(NC(=O)Nc2ccc3c(c2)OCO3)cc1	i	i	i	13
Cc1cccc(C(=O)O/N=C(\N)c2ccc(Br)cc2)c1	i	i	i	i
C=CCN1C(=O)[C@H](CC(=O)N2CCC(c3ccccc3)CC2)[C@@]2(C(=O)OCC)CCCC=C12	i	nt	nt	nt
CCOc1ccc2nc(NC(=O)CSc3ccccc3)sc2c1	i	i	i	30
NC(=O)c1ccc2nc(NC(=O)c3ccc(N)cc3)sc2c1	i	i	i	13.9
CC(C)(C)Cc1nnc(NS(=O)(=O)c2ccc([N+](=O)[O-])cc2)s1	i	i	i	i
CC(C)C1CC(N(C)C)=CC(=S)N1 (centres undefined)	i	nt	nt	nt
O=C(CCc1ccccc1)NNC(=O)Nc1ccc(Br)cc1	i	i	i	12
O=C(C[C@@H]1C[C@@H]2c3cc(NC(=O)c4ccc5c(c4)OCO5)ccc3O[C@@H]2[C@@H](CO)O1)NCc1cccnc1	i	nt	nt	nt
COC(=O)C1CN(Cc2ccccc2)CCS(=O)(=O)N1Cc1cn(Cc2ccc(Cl)cc2)nn1 (centres undefined)	i	nt	nt	nt
COc1ccc2nc(NC(=O)CSc3nc4ccccc4o3)sc2c1	i	i	i	15
CC1CCN(C(=O)c2ncn3c2C(=O)N[C@H](C)C3)CC1	i	nt	nt	nt
Oc1ccc(-c2cccc(-c3ccc(O)cc3)n2)cc1	i	i	i	14.0
Oc1ccc(-c2nccc(-c3ccc(Cl)cc3)n2)cc1	i	i	i	56.7
COCC(=O)Nc1ncc(S(=O)(=O)c2ccc([N+](=O)[O-])cc2)s1	i	i	i	i
O=C(Nc1ccc(O)c(-c2nc3ccccc3s2)c1)c1cc(=O)c2ccccc2o1	i	i	i	i
COc1cc(/C=N/NC(=O)COc2c(C)cc([N+](=O)[O-])cc2C)ccc1OC(=O)c1ccccc1	i	i	i	i
C/C(=N\Nc1ccc(S(=O)(=O)Nc2ccccc2)cc1[N+](=O)[O-])c1ccncc1	i	nt	nt	nt
Cc1cc(NC(=O)c2ccc3[nH]c(C)c(C)c3c2)ccn1	i	i	i	12.0
SMILES	rCAG binder	NadD block	FAS-TE inh	NR3A LBD binder
COc1ccc(C(C(=O)N(C)C2CCCC2)N(Cc2ccc(F)cc2)C(=O)c2csc(-c3ccccc3)n2)cc1OC (centres undefined)	i	nt	nt	nt
O[C@@H](Cc1ccccc1)[C@@H](/C=C/c1ccccc1)NCCc1ccccc1	i	nt	nt	nt
CCOc1ccc(C2Nc3ccc4ccccc4c3-c3c2c(=O)oc2ccccc32)cc1 (centres undefined)	i	i	i	14.1
CCOc1ccc(NC(=O)Nc2ccc3nsnc3c2)cc1	i	i	i	26
COc1cc(/C=N/NC(=O)c2[nH]nc3c2CCc2ccccc2-3)ccc1O	i	i	i	29
c1csc(C2Nc3cccc4cccc(c34)N2)c1	i	31	i	i
Cc1ccccc1C[n+]1cccc2ccccc21	i	i	i	13
COc1ccc(C(=O)CSc2nnc(-c3ccccn3)n2-c2ccccc2)cc1	i	nt	nt	nt
CC(C)(C)c1ccc(C(=O)OC/C(O)=C(\C#N)c2nc3ccccc3s2)cc1	i	i	i	17
O=C(Nc1ccc2c(c1)OCCO2)c1cccs1	i	i	i	20
CCOc1ccc(-c2cc3nc(C4CCN(C(=O)OC(C)(C)C)CC4)c(C(=O)O)cn3n2)cc1	69.6	i	i	i
NC(=O)c1ncc(C(F)(F)F)cc1Oc1cccc(C(F)(F)F)c1	i	i	i	11
O=C(Nc1ccc(O)c(-c2nc3ccccc3s2)c1)c1cccs1	i	i	i	26
COC(=O)C1CN(Cc2ccc(Cl)cc2)CCS(=O)(=O)N1Cc1cn(Cc2ccc(F)cc2)nn1 (centres undefined)	i	nt	nt	nt

High-throughput results deposited in PubChem by several laboratories.
